# IL-1B inflam inh: qHTS for Inhibitors of Inflammasome Signaling: IL-1-beta AlphaLISA Primary Screen | 360,000 compounds, 4.7% hits | THP-1 LPS/ATP IL-1B secretion, AlphaLISA, 16 h; stronger effect = lower value | AID 743279, 2014 | activity change, % at 57.5 µM; in the data active = activity change below about -50%; inconclusive = mostly about -30% to -49%
#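 Secreted IL-1B measured by AlphaLISA bead assay after 16 h compound exposure of THP-1 cells; compounds (final up to 57.5 uM) added 1 h before LPS (250 ng/mL) and ATP (1.25 mM) stimulation; lower signal means less secretion.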
# DT40 TDP1 no CPT: qHTS for Inhibitors of human tyrosyl-DNA phosphodiesterase 1 (TDP1): qHTS in cells in absence of CPT; Potency, µM (top dose mostly 46.2 µM), for the others: top-dose activity change, negative = growth inhibition, hits mostly inhibitors; DT40 Tdp1-/- hTDP1 cells, no CPT, ATP luminescence, 48 h; 420,000 compounds, 15% hits; also: potency is read from the fitted curve at half-maximal effect; nearly all actives have a fitted effect of over 55% in size
#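 Stably hTDP1-transfected Tdp1-null chicken DT40 cells were treated with library compounds minus camptothecin and grown for at least 48 hr at 37 °C, after which cellular ATP was quantified by luminescence.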
# HT1080 IDH1KD tx: qHTS for induction of synthetic lethality in tumor cells producing 2HG: qHTS for the HT-1080-IDH1KD cell line | HT-1080 IDH1 knockdown viability, ATP luminescence, 48 h | Potency, µM (titrated, usually from 46.1 µM), inactives show at the top dose activity, negative = toxicity, usual class: cytotoxic | 360,000 compounds, 2% hits | AID 686971, 2013;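 also: potency is read from the fitted curve at half-maximal effect; 0% = DMSO wells and -100% = cell-free medium wells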
#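 Using the IDH1-knockdown HT-1080 line run in the same batch and compound series as the NT line, viability after 48 h at 37 °C was determined by CellTiter-Glo luminescence and expressed as % activity.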
# HT1080NT lethal: qHTS for induction of synthetic lethality in tumor cells producing 2HG: qHTS for the HT-1080-NT fibrosarcoma cell line. HT-1080-NT fibrosarcoma viability, CellTiter-Glo ATP luminescence, 48 h. Potency, µM (series often up to 46.1 µM), without a hit: at the top dose activity, negative = less viability, actives largely listed as cytotoxic. 360,000 compounds, 1.6% hits. AID 686970, 2013;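 also: NT is the 2HG producing partner of a matched IDH1 knockdown line; potency is read from the fitted curve at half-maximal effect; 0% = DMSO-treated cells and -100% = media-only wells without cells; nearly all actives have a fitted effect of over 55% in size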
#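 750 cells/well, RPMI + 5% FBS; 2 h settle, compound pin-transfer, 48 h at 37 degrees C. CellTiter-Glo 10 min RT, luminescence. Normalized to DMSO and media-only wells.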
# 12-LOX inh: Primary qHTS assay for inhibitors of human arachidonate 12S-lipoxygenase (ALOX12): Round 2. purified 12hLO, xylenol orange hydroperoxide absorbance. Potency, µM (doses to about 108 µM), without a hit: top-dose activity change, negative = inhibition, most hits filed as inhibitors. 580,000 compounds, 1.1% hits. AID 1671190, 2021; also: potency is read from the fitted curve at half-maximal effect
# Target sequence (P18054 whole entry, looked up): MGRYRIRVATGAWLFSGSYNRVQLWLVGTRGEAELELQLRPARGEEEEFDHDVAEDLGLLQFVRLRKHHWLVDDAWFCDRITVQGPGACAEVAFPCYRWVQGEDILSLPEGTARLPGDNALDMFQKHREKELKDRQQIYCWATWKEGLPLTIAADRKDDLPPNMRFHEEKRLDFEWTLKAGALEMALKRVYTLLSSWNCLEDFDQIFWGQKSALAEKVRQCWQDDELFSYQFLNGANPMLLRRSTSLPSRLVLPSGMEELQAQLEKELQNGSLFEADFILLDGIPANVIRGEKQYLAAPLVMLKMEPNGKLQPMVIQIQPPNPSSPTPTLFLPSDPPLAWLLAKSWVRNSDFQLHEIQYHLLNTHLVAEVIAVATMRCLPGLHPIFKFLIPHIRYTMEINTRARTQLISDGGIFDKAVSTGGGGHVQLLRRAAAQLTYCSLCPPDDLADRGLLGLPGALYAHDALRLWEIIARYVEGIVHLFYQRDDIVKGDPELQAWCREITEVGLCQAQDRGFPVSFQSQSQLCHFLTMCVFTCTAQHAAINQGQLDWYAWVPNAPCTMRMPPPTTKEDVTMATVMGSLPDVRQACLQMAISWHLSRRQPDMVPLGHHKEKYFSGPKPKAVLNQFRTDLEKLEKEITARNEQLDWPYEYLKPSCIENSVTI
#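 Hydroperoxide product was detected by ferrous iron/xylenol orange as the 573 to 405 nm absorbance ratio. Arachidonic acid at 40 uM (final) was turned over for 30 min at room temperature by 150 nM human 12hLO, pH 7.0 Hepes buffer, after 15 min compound preincubation.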
# TDP1 cell CPT: qHTS for Inhibitors of human tyrosyl-DNA phosphodiesterase 1 (TDP1): qHTS in cells in presence of CPT | chicken DT40 Tdp1-/-;hTDP1 cells + 20 nM CPT, ATP luminescence, 48 h | Potency, µM (series often up to 46.2 µM), for the others: at the top dose activity change, negative = growth inhibition, usual class: inhibitors | 420,000 compounds, 12% hits | AID 686979, 2013; also: potency is read from the fitted curve at half-maximal effect; nearly all actives have a fitted effect of over 55% in size
#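 Chicken DT40 Tdp1-/- cells stably complemented with human TDP1 were seeded at 400 cells/well in medium containing 20 nM camptothecin, exposed to pin-transferred compounds, and grown at 37 °C for at least 48 hr. Viability was read as ATP luminescence.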
# * marks the source's active call; other numbers are inactive results; i = inactive; ? = inconclusive; . = no result given; [ ] = another dose, or the depositor's remark. This excerpt belongs to a sample that is enriched for hits. Unless noted, calls follow the shape of the dose curve; as a rule, active = well fitted curve in the direction sought with a large enough effect; inconclusive = small, poorly fitted or top-dose-only effect, or another doubt; inactive = no such curve, though single readings can be large; an effect the other way counts as inactive or inconclusive. Unless noted, % is scaled to controls: 0 for no effect and ±100 for the full control effect.
SMILES,IL-1B inflam inh,DT40 TDP1 no CPT,HT1080 IDH1KD tx,HT1080NT lethal,12-LOX inh,TDP1 cell CPT
CCCN(CC1CCOC1)S(=O)(=O)c1ccc(Cl)cc1C (stereo unspecified),.,.,.,.,19.2%,.
CCN1CCN(Cc2ccc(NC(=O)c3cc(NC(=O)c4ccc5n[nH]nc5c4)cc(OC)c3)cc2C(F)(F)F)CC1,2.5,-7.2%,10.8%,0.7%,6.2%,11.9%
CCc1cc(C(=O)NC(CC(=O)OC)c2ccc(OC)c(OC)c2)sc1C (stereo unspecified),.,.,.,.,-19.9%,.
CC(NCCc1ccccc1)C(C)C(c1ccccc1)c1ccccc1 (stereo unspecified),.,.,.,.,-3.5%,.
Nc1nc2ccccc2n1Cc1ccc(Cl)c(Cl)c1,-91.7*,?,?,?,-5.2%,?
O=C(NCCN1CCN(c2ccccc2)CC1)c1cccn2c(=O)c3cc(Cl)ccc3nc12,20.2,18.4µM*,-3.9%,13.0%,-16.8%,?
Cc1ccc(C(=O)N2CC3CC(C2)[C@H]2CCCC(=O)N2C3)s1 (stereo partly specified),.,.,.,.,-4.6%,.
COc1ccc2c(c1)c(C(=O)CN1CCc3ccccc3C1)c(C)n2C,1.2,20.6µM*,-10.1%,-0.7%,-2.0%,?
CN1CCN(c2nc3c([nH]2)c(=O)n(C)c(=O)n3C)CC1,.,.,.,.,-13.5%,.
O=S(=O)(c1ccccc1)c1nc(-c2cccc(Cl)c2)oc1NCc1ccccc1,.,25.9µM*,.,.,-23.1%,?
Cc1cccc(N2C(N)=C(C#N)C(C#N)(C#N)C2c2ccccc2)c1 (stereo unspecified),-9.5,10.3µM*,-15.8%,-19.9%,?,20.6µM*
O=C(COC(=O)c1ccccc1SCC(=O)N1CCCC1)Nc1ccccc1C(F)(F)F,17.9,-27.4%,-9.7%,1.9%,-5.4%,-25.2%
CCOC(=O)N1CCN(C(=O)c2ccc3nc(SCc4ccc(F)cc4)n(C)c3c2)CC1,?,20.6µM*,-6.5%,-7.6%,147.7%,23.1µM*
Cc1sc(NC(=O)c2ccco2)c(C(c2ccc(F)cc2)N2CCN(C)CC2)c1C (stereo unspecified),-70.9*,?,?,?,.,?
Cn1ncc(N2CCC(CNC(=O)c3ccn(C(C)(C)C)c3)C2)cc1=O (stereo unspecified),.,.,.,.,53.4%,.
COc1ccc(S(=O)(=O)Nc2ccc3ccccc3c2)cc1C,9.2,?,?,-2.1%[9.24 µM],4.8%,9.2µM*
COc1cc(C)ccc1OCCCOc1ccccc1Cl,-15.8,?,1.3%,7.1%,2.0%,?
Cc1ccc2oc(C(Cl)(Cl)Cl)cc(=O)c2c1,-99.9*,5.8µM*,?,10µM*,1.0%[57.4 µM],4.61µM*
COc1cccc(CNc2nc(NC(C)C)nc3ccsc23)c1,-22.5,?,?,?,?,23.1µM*
Cc1ccc2c(c1)-c1ccccc1C2=Nc1ccc2c(c1)Cc1ccccc1-2,.,.,.,.,-25.8%,.
O=C(NCCc1cccs1)C1CC(c2c(Cl)cccc2Cl)=NO1 (stereo unspecified),0.4,7.31µM*,-3.6%,16.4%,-11.9%,4.11µM*
CN(C)C(=O)c1ccc(NC(=O)c2ccc(-c3ccc(Cl)cc3)o2)cc1,-11.6,16.4µM*,5.0%,7.1%,?,23.1µM*
Cc1nc(N)c(Cc2ccc(Cl)cc2Cl)c(N)n1,1.7,8.2µM*,-0.7%,-19.2%,-5.5%,11.6µM*
O=C(NCCc1cccs1)c1cccc2c1CCN2C(=O)Nc1ccc(F)cc1,.,.,.,.,9.2%,.
CC(C#N)(NC(=O)CSc1ccc(O)cc1)C1CC1 (stereo unspecified),.,.,.,.,-32.0%,.
SMILES,IL-1B inflam inh,DT40 TDP1 no CPT,HT1080 IDH1KD tx,HT1080NT lethal,12-LOX inh,TDP1 cell CPT
COc1ccc(C)cc1S(=O)(=O)Nc1ccc2c(c1)N(C(C)=O)CCC2,11.4,16.4µM*,-4.4%,2.1%,-3.3%,25.9µM*
Cc1ccc2nc(-c3ccc(SCC(=O)Nc4nc(C)cs4)nc3)[nH]c2c1,9.3,10.3µM*,-26.7%,-7.7%,-12.1%,18.4µM*
COc1ccccc1NC(=O)c1cc2ccc3cccnc3c2[nH]1,.,25.9µM*,.,.,-7.4%,3.66µM*
CC(C)NC(=O)C1Cc2c(-c3ccc4c(c3)OCO4)ccnc2O1 (stereo unspecified),21.9,?,2.1%,-0.2%,-20.2%,?
O=C1c2cnc3nc(SCc4cccc(Cl)c4)nn3c2CC2c3ccccc3CCN12 (stereo unspecified),19.6,20.6µM*,14.6%,7.5%,-5.4%,14.6µM*
CCCCCCNC(=O)OC12CN(C(=O)OC(C)C)N(C(=O)OC(C)C)CC1(O)CN(S(=O)(=O)c1ccc(C)cc1)C2 (stereo unspecified),-25.6,20.6µM*,?,-28.1%,-23.6%,?
CC(=O)NCCCCCC(=O)NC(C)C(C)(C)c1ccccc1 (stereo unspecified),.,.,.,.,8.1%,.
CC(CCc1ccccc1)NC(=O)CN1C(=O)NC2(CCCCC2C)C1=O (stereo unspecified),4.5,-27.7%,-0.2%,12.1%,4.8%,-0.8%
CCCN1CC2(CCN(C)CC2)CC1C(=O)N(C)Cc1ccn[nH]1 (stereo unspecified),.,.,.,.,13.4%,.
COc1ccc(S(=O)(=O)N(CC(=O)Nc2ccc3c(c2)OCO3)c2ccccc2OC)cc1,-9.1,14.6µM*,-18.4%,-3.4%,73.6%,20.6µM*
CCCO/N=C1/C(=O)N(c2ccccc2)c2ccccc21,?,23.1µM*,-4.9%,-4.1%,9.3%,13µM*
CCSc1ncc(Cl)c(C(=O)Nc2ccc(S(=O)(=O)N3CCCCC3CC)cc2)n1 (stereo unspecified),.,6.51µM*,.,.,-22.1%,10.3µM*
COc1ccccc1N1CCN([C@@H]2[C@H](O)[C@H](CO)O[C@@H]2CNC(C)C)CC1,.,.,.,.,20µM*,.
Cc1ccsc1C(=O)C1CCCN(Cc2cc(F)ccc2-n2cccn2)C1 (stereo unspecified),-18.8,11.6µM*,-16.7%,-29.6%,45.3%,9.2µM*
CC(C)NC(=O)c1cccc(Cl)c1,.,.,.,.,3.0%,.
O=c1c2ccccc2nnn1CSc1ncnc2ccccc12,-81.4*,?,2.2%,3.7%,155.8%,?
